Five compounds from PubChem BioAssay can be followed below.

The nature of experiment [1]: inhibitors of TNFa-induced NFkB p65 translocation, primary screen, imaging, HUVEC, MLSMR starter and 10KST1 sets (AID 438;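 active means inhibition above 20% together with a positive visual image hit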;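 further: compound added about 3h40 before a 20 min TNFalpha stimulation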;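 on inhibition: signal is the nuclear over cytoplasmic p65 intensity ratio per well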). The settings on record: HUVEC TNFa-induced p65 nuclear translocation; cell count: measured here: nuclei count (cytotoxicity indicator), at 2.08 µM; inhibition: at 2 µM, stronger effect = higher value, 0% TNFa-plus-vehicle, 100% no-TNFa wells.
Experiment [2] is described as follows: reduction of polyQ htt aggregates in cells – imaging, exon1htt(103Q)mCFP cells, high-content imaging, primary screen (AID 483;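 active means visual image review flags a hit and inhibition of aggregation exceeds 20%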;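 further: compound exposure lasted 3 days before fixation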;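 on nuclei count: percent of the per-plate median nuclei count of sample wells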). The settings on record: exon1htt(103Q)mCFP cell line, aggregate imaging, at 2 µM; inhibition of aggregation: stronger effect = higher value; nuclei count: measured here: cell count, toxicity.
Experiment [3] can be described thus: endothelial E-selectin expression blockers – imaging, HUVEC, immunofluorescence, MLSMR starter and 10KST1 sets, primary screen (AID 487;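 active means visually confirmed hit in the image check and inhibition above 20%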;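 on inhibition: signal is fraction of cell area covered by stained E-selectin grains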;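 on nuclei count: 100% = median nuclei count of all wells on the same plate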). The settings on record: HUVEC TNFalpha-induced E-selectin immunofluorescence imaging, at 2 µM; inhibition: stronger effect = higher value; nuclei count: measured here: cell number, toxicity.
Experiment [4] can be described thus: Primary imaging screen for DUSP6 inhibitors that restore phospho-Erk in transfected HeLa cells, chemical complementation (AID 609;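 active means compounds giving at least 50% inhibition in the cell-based MKP-3 phosphatase rescue imaging test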;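 on inhibition: phospho-Erk level distribution per well compared with pooled transfected vehicle control wells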). The settings on record: HeLa MKP-3 transfected, phospho-Erk imaging KS statistic, at 10 µM, cells stimulated with TPA for 15 min.
The target of experiment [5] is Dual specificity protein phosphatase 6 (Homo sapiens) (UniProt Q16828). The description is as above. The conditions noted are these: HeLa MKP-3 transfected, phospho-Erk imaging KS statistic; at 10 µM; stronger effect = higher value; cells stimulated with TPA for 15 min.
The target of experiment [6] is Voltage-gated potassium channel subunit beta-2 (Rattus norvegicus) (UniProt P62483). Briefly: inhibitors of rat Kvbeta2 reductase activity – biochemical, NADPH fluorescence, primary screen (AID 622;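 active means fluorescence slope higher than the sample average by over 3 SD, cut at about -0.22 in these data, passing the limit was not always enough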;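 further: slope of raw intensity against log time taken from 70 to 1610 s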). The settings on record: recombinant KvBeta, 4-cyanobenzaldehyde reduction, at 10 µM, stronger effect = higher value.
For experiment [7] the target is unchanged. Briefly: enhancers of rat Kvbeta2 NADPH turnover – biochemical, NADPH fluorescence, primary screen (AID 623;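 active means NADPH fluorescence slope more negative than the mean of all samples by about 3 SD, 99.7% confidence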;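 further: fluorescence intensity change per second fitted from 20 to 320 s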). The settings on record: Recombinant KvBeta, NADPH fluorescence decrease slope, 10 min; at 10 µM; stronger effect = lower value.
The target of experiment [8] is Alpha-2C adrenergic receptor (Homo sapiens) (UniProt P18825). Put plainly: compounds altering alpha2C-coupled GIRK flux – cell-based, HEK293 alpha2C/GIRK1/2, thallium flux, primary screen (AID 624;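 active means fluorescence slope after compound addition differing from the mean of all screened samples at 99.7% confidence, in either direction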;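 further: slope of fluorescence ratio to pre-addition baseline per second over 15 to 24 s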). The settings on record: thallium flux BTC fluorescence, at 10 µM, actives lie on both sides.
Experiment [9] is described as follows: inhibitors of larval lipid processing in zebrafish, primary screen, whole organism, PED6 fluorescence, gall bladder and intestine (AID 686;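 active means a full or partial loss of lipid-probe fluorescence in the fish gall bladder, intestine or both, judged by eye; inactive means no fluorescence loss, or compound toxic to the fish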;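 further: larvae 5 to 7 days old with five fish per well; signal comes from phospholipase A2 cleavage of quenched PED6 carried via bile; overnight exposure to compound and PED6 before scoring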). The settings on record: Zebrafish larvae PED6 lipid processing, fluorescence scoring; screened at 20 µM (by protocol).
Experiment [10] can be described thus: loss of swimming-algae plug formation – whole organism, Chlamydomonas reinhardtii, WT vs cilia-less mutant, absorbance, 96-well, primary screen (AID 463189).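 Further: 0% = wild type cc124 cells in DMSO and 100% = ciliumless bld1 mutant cells.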 The settings on record: Chlamydomonas reinhardtii gravitaxis, OD600 absorbance, 2 days; at 10 µM; stronger effect = higher value.
Experiment [11] is described as follows: blockers of RIG-like receptor reporter activation – cell-based, Sendai virus stimulus, luciferase, 10K MLSCN set, TLR/RLR signaling modifier project, primary screen (AID 602276;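 active means inhibition at or above 50% at 10 µM; inactive means inhibition below 50%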;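 further: firefly luciferase from ISG56 promoter only with Renilla not read in this screen; 0% = Sendai virus plus DMSO and 100% = medium plus DMSO without virus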). The settings on record: HEK293 RL24 IRF3 luciferase reporter, at 10 µM, stronger effect = higher value. A general note: In a reporter assay the amount or activity of a reporter protein is the signal.

Experiment [12] can be described thus: TLR3 IRF3 reporter activation blockers – cell-based, poly I:C stimulus, luciferase, 10K MLSCN set, primary screen (AID 602277;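 active means inhibition of the reporter signal at or above 50%; inactive means inhibition below 50%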). The settings on record: HEK293-TLR3 RL24 IRF3 luciferase reporter, at 10 µM, stronger effect = higher value.
Where [13] appears, read: measured here: cell density z-score.
[14] abbreviates: measured here: nuclear c-Myc green intensity z-score.
[15] abbreviates: measured here: nuclear pErk red intensity z-score, stronger effect = higher value.

Structures are written as SMILES. Where “and” joins values, the source holds several entries; their conditions need not be identical. Identical values can stand only once. Calls of active or inactive are those of the source.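 How the source made its calls, unless noted: active means inhibition at or above 50% relative to wild type and mutant plate controls; inactive means inhibition below 50%.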

Chain of Voltage-gated potassium channel subunit beta-2 (Rattus norvegicus) (P62483 whole entry, looked up): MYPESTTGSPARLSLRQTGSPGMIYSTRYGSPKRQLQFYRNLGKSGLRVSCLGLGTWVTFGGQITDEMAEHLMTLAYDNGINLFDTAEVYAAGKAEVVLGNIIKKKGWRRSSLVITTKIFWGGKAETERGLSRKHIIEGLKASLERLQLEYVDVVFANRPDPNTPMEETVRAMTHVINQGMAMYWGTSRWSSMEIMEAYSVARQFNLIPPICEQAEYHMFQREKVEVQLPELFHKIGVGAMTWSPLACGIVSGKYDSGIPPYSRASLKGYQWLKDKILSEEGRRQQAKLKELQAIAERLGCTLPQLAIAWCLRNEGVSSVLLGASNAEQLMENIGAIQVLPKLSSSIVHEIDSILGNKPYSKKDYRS
Chain of Alpha-2C adrenergic receptor (Homo sapiens) (P18825 whole entry, looked up): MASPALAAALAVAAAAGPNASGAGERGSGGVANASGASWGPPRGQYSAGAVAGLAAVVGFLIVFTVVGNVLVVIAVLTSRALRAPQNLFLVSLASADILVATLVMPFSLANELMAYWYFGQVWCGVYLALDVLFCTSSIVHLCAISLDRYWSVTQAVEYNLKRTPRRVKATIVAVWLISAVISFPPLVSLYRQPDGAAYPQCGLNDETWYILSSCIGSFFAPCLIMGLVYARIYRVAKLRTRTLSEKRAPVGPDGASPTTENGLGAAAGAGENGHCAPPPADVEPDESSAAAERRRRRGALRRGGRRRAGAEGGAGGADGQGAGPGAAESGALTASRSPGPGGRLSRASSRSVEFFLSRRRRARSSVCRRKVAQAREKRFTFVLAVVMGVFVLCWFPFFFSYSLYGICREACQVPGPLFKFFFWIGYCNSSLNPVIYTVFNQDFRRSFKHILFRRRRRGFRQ
Chain of Dual specificity protein phosphatase 6 (Homo sapiens) (Q16828 whole entry, looked up): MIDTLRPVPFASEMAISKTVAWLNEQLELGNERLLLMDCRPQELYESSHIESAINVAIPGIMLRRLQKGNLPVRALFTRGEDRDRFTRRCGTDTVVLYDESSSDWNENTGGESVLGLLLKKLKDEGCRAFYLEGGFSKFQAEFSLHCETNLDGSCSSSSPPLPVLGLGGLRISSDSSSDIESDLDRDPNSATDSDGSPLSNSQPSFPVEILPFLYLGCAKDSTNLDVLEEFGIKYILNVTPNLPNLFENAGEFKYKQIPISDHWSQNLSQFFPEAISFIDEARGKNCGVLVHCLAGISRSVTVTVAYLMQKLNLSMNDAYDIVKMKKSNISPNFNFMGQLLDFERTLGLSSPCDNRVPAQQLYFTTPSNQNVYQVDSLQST

Usually inhibition stands for the change of the read-out against control, counted positive when it falls. Regarding `O=C(NCCO)c1cccc2c1C(=O)c1ccccc1-2`, in experiment [1], the cell count is 511. The inhibition in experiment [1] was -13.6% (inactive); in experiment [3], -95.8% (inactive); in experiment [5], 7.73% (inactive); in experiment [10] it was 31.9% (inactive); in experiment [11], 4.9% (inactive); in experiment [12] it was -1.91% (inactive). For the same compound, in experiment [2], the inhibition of aggregation was 9.3% (inactive). Besides, the nuclei count was 91.4% in experiment [2] and 137% in experiment [3]. Also, the z-score was -0.677 in experiment [4] (setting [13]), 1.11 in experiment [4] (setting [14]) and 1.88 in experiment [4] (setting [15]). Moreover, the fluorescence slope in experiment [6] was -0.517 (inactive). For the same compound, the NADPH fluorescence slope in [7] is -5.1e-05 (inactive). In [8], the slope was 0.00471 (inactive). The compound was classed as inactive in [9].
In the case of `CC(=O)O[C@H]1C[C@@H]2CC[C@@H]3[C@H](CC[C@@]4(C)[C@H]3C[C@H]([N+]3(C)CCCCC3)[C@@H]4OC(C)=O)[C@@]2(C)C[C@@H]1[N+]1(C)CCCCC1`, in [1], the cell count was 612. Further, the inhibition is 0.4% (inactive) in [1]; -24.6% (inactive) in experiment [3]; 7.39% (inactive) in [5]; 0.263% (inactive) and 18.9% (inactive) in [10]; 21.9% (inactive) in [11]; 31.6% (inactive) in [12]. Further, in experiment [2], the inhibition of aggregation was -15.2% (inactive). The nuclei count was 115% in experiment [2] and 114% in experiment [3]. Further, the z-score in [4] (setting [13]) is -0.612; in [4] (setting [14]), 0.0914; in experiment [4] (setting [15]), 0.638. Moreover, the fluorescence slope in [6] was -0.45 (inactive). For the same compound, the NADPH fluorescence slope in experiment [7] is 2.4e-05 (inactive). Further, in experiment [8], the slope is 0.00404 (inactive). Moreover, the compound was classed as inactive in [9].
`Nc1ncnc2c1ncn2[C@@H]1O[C@H](CO)[C@@H](O)[C@H]1O`: in [1], the cell count amounted to 562. Also, the inhibition in experiment [1] was -1.7% (inactive); in experiment [3], -40.5% (inactive); in [5], -12.3% (inactive); in [10], -7.15% (inactive); in experiment [11] it was 11.2% (inactive); in experiment [12], 25.6% (inactive). In experiment [2], the inhibition of aggregation was -15.3% (inactive). The nuclei count in experiment [2] was determined as 101%; in [3] it was 128%. Moreover, the z-score in [4] (setting [13]) is 0.315; in experiment [4] (setting [14]) it was -0.14; in experiment [4] (setting [15]) it was 0.779. Moreover, the fluorescence slope in experiment [6] was -0.453 (inactive). In experiment [7], the NADPH fluorescence slope is -3.6e-05 (inactive). Moreover, in experiment [8], the slope is 0.00542 (inactive). Besides, in [9], the result was inactive.
`CCCCC[C@H](O)/C=C/[C@@H]1[C@@H](CCCCCCC(=O)O)[C@@H](O)C[C@H]1O`: the cell count in experiment [1] came out at 594. In addition, the inhibition was -7.7% (inactive) in [1]; -80.7% (inactive) in experiment [3]; 7.39% (inactive) in [5]; -6.66% (inactive) in [10]; 11.4% (inactive) in experiment [11]; 33.8% (inactive) in [12]. Moreover, the inhibition of aggregation in [2] is 9% (inactive). In addition, the nuclei count in experiment [2] came to 106%; in experiment [3] it was 114%. Besides, the values for the z-score in [4] (setting [13]), in experiment [4] (setting [14]) and in experiment [4] (setting [15]) were -0.368, 0.536 and -0.971, respectively. Moreover, the fluorescence slope in experiment [6] is -0.458 (inactive). The NADPH fluorescence slope in [7] is -4e-05 (inactive). Also, the slope in [8] was 0.00481 (inactive). Also, in [9], the call was inactive.
As for `CCCCCCCCCCCCCCCC(O)C(N)CO` (stereo not given), in experiment [1], the cell count was 586. The inhibition in experiment [1] is 0.2% (inactive); in experiment [3], -75.6% (inactive); in experiment [5] it was 25.1% (inactive); in [10] it was 61% (active); in experiment [11], 18.8% (inactive); in experiment [12] it was 4.1% (inactive). In addition, in experiment [2], the inhibition of aggregation is -17.4% (inactive). The nuclei count in experiment [2] is 104%; in experiment [3], 122%. The z-score was 0.584 in experiment [4] (setting [13]), 2.76 in [4] (setting [14]) and 2.96 in experiment [4] (setting [15]). Also, in experiment [6], the fluorescence slope was -0.485 (inactive). In experiment [7], the NADPH fluorescence slope was -6.4e-05 (inactive). Besides, the slope in [8] is 0.00528 (inactive). Further, the outcome in experiment [9] is “inactive; toxic”.
